Assay results taken from PubChem BioAssay (NCATS).
Inconclusive results are not listed. Entries that show only a call come without a potency. A number with no mark means an inactive call. Calls of active or inactive are those of the source. Calls follow the shape of the dose curve; as a rule, active = well fitted curve in the direction sought with a large enough effect; inconclusive = small, poorly fitted or top-dose-only effect, or another doubt; inactive = no such curve, though single readings can be large; an effect the other way counts as inactive or inconclusive.

Legend:
[1] = P-glycoprotein substrates identified in KB-3-1 adenocarcinoma cell line, qHTS therapeutic library screen (AID 1346986); conditions: KB-3-1 parental cells viability, CellTiter-Glo, 72 h; series mostly up to 44.5 µM; also: nearly all actives have a fitted effect of over 60% in size
In short: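 KB-3-1 parental cells and P-gp-overexpressing KB-8-5-11 (colchicine omitted during assay) plated at 500 cells/well, dosed in dose-response, incubated 72 h at 37 degree C. CellTiter-Glo luminescence read; KB-8-5-11 also tested with tariquidar.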

[2] = P-glycoprotein substrates identified in KB-8-5-11 adenocarcinoma cell line, qHTS therapeutic library screen (AID 1346987); conditions: KB-8-5-11 (P-gp overexpressing) viability, CellTiter-Glo, 72 h; series mostly up to 44.5 µM; also: nearly all actives have a fitted effect of over 65% in size
In short: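 P-gp-mediated resistance screen: KB-8-5-11 cells treated 72 h with compounds in dose-response. CellTiter-Glo viability.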

For C[C@@H]1CC[C@]2(C(=O)O)CC[C@]3(C(=O)O)C(=CCC4[C@@]5(C)CC[C@H](O[C@@H]6O[C@@H](C)[C@H](O[C@@H]7O[C@H](CO)[C@@H](O)[C@H](O)[C@H]7O)[C@@H](O)[C@H]6O)C(C)(C)C5CC[C@]43C)C2[C@H]1C (some centres undefined), the Potency [1] was “inactive” and the Potency [2] was “inactive”.

For C[C@@H]1C[C@H](O)/C=C/[C@H](O)[C@@H](O)CC(=O)O1, the Potency [1] was “inactive” and the Potency [2] was “inactive”.

With CC(=O)OC[C@@]12[C@H](O)C[C@@H](C)[C@]3(C[C@@H](c4ccoc4)OC3=O)[C@H]1C[C@H](O)C[C@]21CO1 the Potency [1] was “inactive” and the Potency [2] was “inactive”.

With O=C(/C=C/c1ccc(O)cc1)OCC1=C[C@@H](O)[C@@H]2C=CO[C@@H](O[C@@H]3O[C@H](CO)[C@@H](O)[C@H](O)[C@H]3O)[C@H]12 the Potency [1] was “inactive” and the Potency [2] was “inactive”.

For O=C(C1CC1)N1CC[C@@H](Cc2n[nH]c(=O)n2-c2ccc(-c3ccc4occc4c3)cc2)C1, the Potency [1] was “inactive” and the Potency [2] was “inactive”.

In the case of CC(NC(=O)CC(=O)O)c1nc2ccccc2c(=O)[nH]1 (centres undefined), the Potency [1] was “inactive” and the Potency [2] was “inactive”.

For CCn1cc(C2=NOC(C(=O)Nc3c(C)n(C)n(-c4ccccc4)c3=O)C2)c(C)n1 (centres undefined), the Potency [1] was “inactive” and the Potency [2] was “inactive”.

In the case of COC(=O)CC1(O)C(=O)Nc2ccccc21 (centres undefined), the Potency [1] was “inactive” and the Potency [2] was “inactive”.

With CC(=O)OC[C@]1(O)[C@H]2[C@H](OC(=O)CC(C)C)OC=C(CO[C@@H]3O[C@H](CO)[C@@H](O)[C@H](O)[C@H]3O)[C@H]2C[C@@H]1O the Potency [1] was “inactive” and the Potency [2] was “inactive”.

In the case of C=C[C@H]1[C@H](O[C@@H]2O[C@H](CO[C@@H]3OC[C@](O)(CO)[C@H]3O)[C@@H](O)[C@H](O)[C@H]2O)OC=C2C(=O)OCC[C@H]21, the Potency [1] was “inactive” and the Potency [2] was “inactive”.

With CC(=O)O[C@H]1CC[C@@]2(CI)C(=CC[C@@H]3[C@@H]2CC[C@]2(C)[C@@H]([C@H](C)CCCC(C)C)CC[C@@H]32)C1 the outcome [1] was “inactive [at 9.29 µM]” and the outcome [2] was “inactive [at 9.29 µM]”.

In the case of CCN[C@@H]1C[C@H](N)[C@@H](O[C@H]2OC(CN)=CC[C@H]2N)[C@H](O)[C@H]1O[C@H]1OC[C@](C)(O)[C@H](NC)[C@H]1O, the Potency [1] was “inactive” and the Potency [2] was “inactive”.

In the case of C/C=C(\C)C(=O)O[C@H]1[C@H](O)[C@]2(COC(C)=O)[C@H](O)C[C@]3(C)C(=CCC4[C@@]5(C)CC[C@H](O[C@@H]6O[C@H](C(=O)O)[C@@H](O[C@@H]7O[C@H](CO)[C@@H](O)[C@H](O)[C@H]7O)[C@H](O)[C@H]6O[C@@H]6O[C@H](CO)[C@@H](O)[C@H](O)[C@H]6O)[C@](C)(CO)C5CC[C@]43C)[C@@H]2CC1(C)C (some centres undefined), the outcome [1] was “inactive [at 9.29 µM]” and the activity change, negative = cytotoxicity [2] was 3.98% [at 9.29 µM].

With CC(=O)Oc1cc2c(s1)CCN([C@H](C(=O)C1CC1)c1ccccc1F)C2 the Potency [1] was “inactive” and the Potency [2] was “inactive”.

With C[C@@H]1C[C@H]2[C@@H]3CCC4=CC(=O)C=C[C@]4(C)[C@@]3(F)[C@@H](O)C[C@]2(C)[C@@]1(O)C(=O)COP(=O)(O)O the Potency [1] was “inactive” and the Potency [2] was “inactive”.

For CC1(CO)CC[C@]2(C(=O)O[C@@H]3O[C@H](CO)[C@@H](O)[C@H](O)[C@H]3O)CC[C@]3(C)C(=CCC4[C@@]5(C)C[C@H](O)[C@H](O[C@@H]6OC[C@@H](O)[C@H](O)[C@H]6O)[C@@](C)(CO)C5CC[C@]43C)C2C1 (some centres undefined), the outcome [1] was “inactive [at 9.29 µM]” and the outcome [2] was “inactive [at 9.29 µM]”.

With CCC1CC2C(C)=CC3CCCCC3C2(C)C2(OC(=O)C(C)(O)OC2=O)O1 (centres undefined) the Potency [1] was “inactive” and the Potency [2] was “inactive”.

With Nc1nonc1C(=Nc1ccc(F)c(Cl)c1)NO the Potency [1] was “inactive” and the Potency [2] was “inactive”.

With Cc1onc(-c2ccccc2)c1C(=O)N[C@@H]1C(=O)N2[C@@H]1SC(C)(C)[C@@H]2C(=O)O the Potency [1] was “inactive” and the Potency [2] was “inactive”.

In the case of COc1ccc(/C=C/C(=O)O[C@H]2[C@@H]3C=CO[C@@H](O[C@@H]4O[C@H](CO)[C@@H](O)[C@H](O)[C@H]4O)[C@@H]3[C@@]3(CO)O[C@@H]23)cc1O, the Potency [1] was “inactive” and the Potency [2] was “inactive”.

With C=C1CCC2C(C)(COC3OC(COC(=O)CC(=O)O)C(O)C(O)C3O)CCCC2(C)C1CCC1=CCOC1=O (centres undefined) the Potency [1] was “inactive” and the Potency [2] was “inactive”.

For C[C@@H]1O[C@@H](O[C@H]2[C@H](O)[C@@H](C(=O)O)O[C@@H](O[C@H]3CC[C@@]4(C)C(CC[C@]5(C)C4CC=C4C6CC(C)(C)CC[C@]6(C(=O)O)CC[C@]45C)C3(C)C)[C@@H]2O[C@@H]2O[C@H](CO)[C@@H](O)[C@H](O)[C@H]2O)[C@H](O)[C@H](O)[C@H]1O (some centres undefined), the outcome [1] was “inactive [at 9.29 µM]” and the outcome [2] was “inactive [at 9.29 µM]”.
